# Screens (PubChem BioAssay)
# Shown are actives, neighbours in structure and some others; about 9% of the full set was active somewhere.
# ALDH1A1 inh – qHTS Assay for Inhibitors of Aldehyde Dehydrogenase 1 (ALDH1A1); Aldehyde dehydrogenase 1A1 (Homo sapiens), P00352; Purified ALDH1A1, NADH fluorescence, propionaldehyde substrate; Potency, µM (top dose mostly 75.3 µM), inactives show at the highest dose activity, negative = inhibition, hits mostly inhibitors; hit rate 7.3% among 220,000;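 also: potency is read from the fitted curve at half-maximal effect; plate controls were no enzyme wells and a reference inhibitor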
# IMPase inh – qHTS Assay for Identifying the Cell-Membrane Permeable IMPase Inhibitors. Inositol monophosphatase 1 (Rattus norvegicus), P97697. inhibition (IP1 accumulation), % at 46.1 µM. 120,000 tested, under 10 active. CHO-M1 cells, IP1 accumulation, HTRF TR-FRET ratio; active = well fitted curve in the direction sought with a large enough effect in the signal ratio, not every such curve was filed as active; inconclusive = small, poorly fitted or top-dose-only effect, or a change in a side signal; inactive = no such curve, though single readings can be large or run the other way; the % refers to the signal ratio;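 also: cells stimulated with carbachol in lithium chloride buffer; plate controls were DMSO basal wells for no effect and reference inhibitor wells for full effect; higher means more IMPase inhibition seen as more IP1 and lower FRET ratio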
#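 Carbachol-driven Gq signalling in CHO-M1 cells (2000/well) generates IP1. Compounds that block IMPase raise IP1 and so reduce the FRET signal from Eu-anti-IP1 and d2-IP1 after a 10 min room-temperature lysis.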
# HPGD inh – qHTS Assay for Inhibitors of HPGD (15-Hydroxyprostaglandin Dehydrogenase); 15-hydroxyprostaglandin dehydrogenase [NAD(+)] (Homo sapiens), P15428; purified HPGD, NADH fluorescence kinetic, PGE2 substrate; Potency, µM, without a hit: top-dose activity change, negative = inhibition, most hits filed as inhibitors; AID 894, 2007; hit rate 4.3% among 150,000; also: potency is read from the fitted curve at half-maximal effect
# Target sequence (P15428 whole entry, looked up): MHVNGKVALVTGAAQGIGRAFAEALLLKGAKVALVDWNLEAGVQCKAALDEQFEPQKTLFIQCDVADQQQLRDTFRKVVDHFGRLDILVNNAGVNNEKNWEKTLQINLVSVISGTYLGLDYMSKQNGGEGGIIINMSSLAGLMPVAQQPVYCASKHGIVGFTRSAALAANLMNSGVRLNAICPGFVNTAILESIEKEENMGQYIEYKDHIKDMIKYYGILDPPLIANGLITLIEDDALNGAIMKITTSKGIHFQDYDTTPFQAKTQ
#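 20 nM HPGD preincubated 15 min at room temperature with compound in 50 mM Tris-HCl pH 8, 0.01% Tween 20. Started with 1 mM NAD+ and 30 uM prostaglandin E2; NADH fluorescence (360/450 nm) read 5 times over 30-s intervals, last minus first.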
# The depositor's hits bear a star; u = inconclusive; x = no result given; [ ] = dose if it differs, or a comment. Unless noted, calls follow the shape of the dose curve; as a rule, active = well fitted inhibition curve with a large enough effect (not every such curve was filed as active); inconclusive = small, poorly fitted or top-dose-only effect, or another doubt; inactive = no such curve, though single readings can be large or run the other way. Unless noted, % is scaled to controls: 0 for no effect and ±100 for the full control effect.
SMILES,ALDH1A1 inh,IMPase inh,HPGD inh
O=C(O)CCN1CCc2ccccc2C1c1cccs1 (stereo not drawn),-8%,x,x
O=C(NC(=S)Nc1ccccc1N1CCCC1)c1ccc(-c2cccc([N+](=O)[O-])c2)o1,22µM*,-1,25µM*
CN(Cc1ccco1)c1ccnc(-c2ccoc2)n1,u,x,-18%
COc1ccc(Nc2nc(C(=O)N3CCc4ccccc4C3)cs2)cc1,-4%,x,x
CN1C(=O)C(O)(CC(=O)c2ccncc2)c2ccccc21 (stereo not drawn),u,-3,2%
C=CCn1c(=S)[nH]c2nc3c(cc2c1=O)CCCC3,u,-2,-15%
CNc1ccnc(-c2ccccc2CN(C)C)n1,3%,x,-8%
COc1cc2c(cc1OC)C(c1cccnc1)CC(=O)N2 (stereo not drawn),8%,-7,-5%
O=C(O)Cn1cc(C(=S)N2CCCCC2)c2ccccc21,10µM*,x,x
Cc1onc(-c2ccccc2)c1C(=O)N1CCCN(C(=O)c2c(-c3ccccc3)noc2C)CC1,-1%,11,-11%
NS(=O)(=O)c1ccc(CNC(=O)Cc2ccccc2F)cc1,6%,x,x
Cc1ccc(S(=O)(=O)C/N=C(/NC(=S)N(c2ccccc2)c2ccccc2)c2ccccc2)cc1,14µM*,4,32µM*
O=C(Cn1cnc2ccccc2c1=O)N1CCc2ccccc2C1,2%,x,x
Cc1ccc(N=c2ssnc2Cl)cc1,2.2µM*,u,2.8µM*
O=C(CCl)Nc1cccc(Oc2ccccc2)c1,0.28µM*,x,x
NC(N)=NCCCC(NC(=O)C(N)Cc1ccc(O)cc1)C(=O)O (stereo not drawn),-9%,x,-17%
C[N+](C)(C)CCN(Cc1cccs1)c1ccccn1,4%[13.5 µM],x,-14%
COC(=O)c1ccc(Cn2nc(C)c(Cl)c2C)o1,28µM*,9,-16%
CCc1cc(C(=O)OC)c(NC(=O)CCC(=O)O)s1,18µM*,-2,13µM*
CCN(CC)CCNC(C(=O)Nc1cccc(C(C)=O)c1)c1ccccc1 (stereo not drawn),14µM*,x,x
Cc1ccc(NC(=O)c2ccccc2-c2ccc(C(F)(F)F)cc2)cc1S(=O)(=O)N1CCOCC1,10%,x,-16%
CN[C@@H](CC(C)C)C(=O)N[C@@H]1C(=O)N[C@H](CC(N)=O)C(=O)N[C@H]2C(=O)N[C@H]3C(=O)N[C@H](C(=O)N[C@H](C(=O)O)c4cc(O)cc(O)c4-c4cc3ccc4O)[C@H](O)c3ccc(c(Cl)c3)Oc3cc2cc(c3O[C@@H]2O[C@@H](CO)[C@@H](O)[C@@H](O)[C@H]2O[C@H]2C[C@](C)(N)[C@H](O)[C@H](C)O2)Oc2ccc(cc2Cl)[C@@H]1O,x,1,x
COc1ccc(O)c(C(=O)c2cc(C#N)c(=O)n(Cc3ccccc3)c2)c1,15%,x,x
COc1ccc(Nc2ccc3c(c2)=NC2(CCCCC2)[N+]=3[O-])cc1,3.5µM*,u,-16%
COc1ccccc1-c1cc(C(=O)NC(C)C)no1,u,0,u
SMILES,ALDH1A1 inh,IMPase inh,HPGD inh
COC(=O)c1ccc(=O)n(Cc2ccco2)c1,-13%,-8,-7%
O=C(CN1CCN(c2ccc(Cl)cc2)CC1)Nc1cccc(F)c1,2%,5,-1%
Cc1c(NC(=O)CSc2ncnc3ccccc23)c(=O)n(-c2ccccc2)n1C,1%,x,x
COc1cccc(CN2CCN(c3nc4nonc4nc3NC3CC3)CC2)c1,-10%,x,x
CCc1cc2c(=O)n(Cc3ccco3)c(SCc3c(C)noc3C)nc2s1,22µM*,7,-12%
COc1ccccc1-n1c(-c2ccccc2)c[n+]2c1CCc1ccccc1-2,5%,x,x
O=C(CCCCCn1c(=O)[nH]c2ccsc2c1=O)N1CCN(C2CCCCC2)CC1,u,3,-25%
Cc1ccc(C(=O)CNc2cccc([N+](=O)[O-])c2)cc1,13µM*,x,x
Clc1ccccc1-c1nnc(-c2ccccc2Cl)o1,-9%,9,16µM*
CC(NC(=O)COC(=O)/C=C/c1ccco1)c1ccccc1 (stereo not drawn),-17%,x,x
Cn1ncc(Cl)c1C(=O)Nc1cccc(Cl)c1,7.9µM*,0,13µM*
CCc1ccc(C(=O)NCc2ccc(Cl)cc2)cc1,13%,-10,-9%
COc1ccc(CCN2C(=O)C3C4CC(C5C(C(N)=O)=NOC45)C3C2=O)cc1OC (stereo not drawn),u,-4,-9%
CCc1ccc(C2c3c(oc4cc(C)c(C)cc4c3=O)C(=O)N2c2nc(C)c(C(=O)OC)s2)cc1 (stereo not drawn),x,2,x
O=S1(=O)CC(O)C(NCc2ccco2)C1 (stereo not drawn),2%,-9,-2%
O=Cc1cc2ccccc2nc1SCc1ccc(Cl)cc1,-9%,2,-24%
Clc1ccccc1-c1ccc2ncnc(N3CCNCC3)c2c1,11%,x,x
Cc1ccc(OCCN2C(=O)S/C(=C\c3ccc(C)o3)C2=O)cc1,u,-8,-10%
COC(=O)C1C(=O)/C(=C/N(C)C)C(=O)CC1(C)C (stereo not drawn),-16%,x,x
Cn1c(C(=O)Nc2ccc3c(c2)OCCO3)cc2c(=O)n(C)c3ccccc3c21,25µM*,6,u
N#CCCn1c(=O)c(-c2ccc(F)cc2)nc2cnc(Oc3cccc(Cl)c3)nc21,u,x,-18%
